# Measurements taken from PubChem BioAssay (EPA / NIEHS).
# Records with an inconclusive call do not appear. Activity calls are given as the source filed them. Rule for the calls, unless noted: active = hit-call score of the fitted dose curve at least 0.9, where 1 is the maximum; inactive = score below 0.9.
# Key:
# [1] = biological target: Paired box protein Pax-6 (Homo sapiens) (UniProt P26367); test: ATG_Pax6_CIS: Attagene CIS-FACTORIAL HepG2 Assay for human Paired Box 6 (PAX6) (AID 2282956); details: HepG2 CIS-FACTORIAL PAX6 reporter transcription, RNA readout; actives raise or lower the signal
# Chain of Paired box protein Pax-6 (Homo sapiens) (P26367 whole entry, looked up): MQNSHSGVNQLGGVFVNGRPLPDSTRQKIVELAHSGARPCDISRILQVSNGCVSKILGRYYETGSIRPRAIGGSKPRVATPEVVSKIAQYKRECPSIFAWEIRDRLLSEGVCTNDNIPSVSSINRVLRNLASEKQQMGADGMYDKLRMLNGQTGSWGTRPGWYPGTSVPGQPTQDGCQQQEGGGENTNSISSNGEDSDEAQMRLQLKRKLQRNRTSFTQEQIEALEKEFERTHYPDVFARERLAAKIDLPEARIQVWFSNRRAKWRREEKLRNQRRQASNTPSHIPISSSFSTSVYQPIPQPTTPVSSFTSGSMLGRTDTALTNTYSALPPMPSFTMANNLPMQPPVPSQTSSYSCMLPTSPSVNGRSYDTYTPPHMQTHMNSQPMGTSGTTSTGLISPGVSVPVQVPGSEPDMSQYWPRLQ
# Outline: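 Read-out is reporter transcript level, measured by RT-PCR with fluorescent primer extension and capillary electrophoresis after 24 h dosing of transfected HepG2 cells. Activity in either direction fitted relative to DMSO control.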
# [2] = ATG_PXRE_CIS: Attagene CIS-FACTORIAL HepG2 Assay for human Pregnane X Receptor Element (PXRE) (AID 2282957); details: HepG2 Attagene CIS-FACTORIAL PXRE reporter, mRNA; actives raise or lower the signal
# Outline: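 After a 24 h chemical incubation, total RNA from transfected HepG2 cells was reverse-transcribed and reporter cDNA amplified, FAM-labeled, HpaI-digested and sized by capillary electrophoresis. DMSO served as baseline for bidirectional curve fitting.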
# [3] = ATG_PPRE_CIS: Attagene CIS-FACTORIAL HepG2 Assay for human Peroxisome Proliferator-activated Response Element (PPRE) (AID 2282958); details: HepG2 PPRE cis-element reporter, Attagene transcription factor profiling; actives raise or lower the signal
# Outline: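 Transcript-level reporter induction in transfected HepG2 cells after 24 h chemical exposure, quantified by fluorescence from RT-PCR products separated by capillary electrophoresis.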
# [4] = ATG_RORE_CIS: Attagene CIS-FACTORIAL HepG2 Assay for human RAR-related Orphan Receptor Element (RORE) (AID 2282959); details: HepG2 Attagene cis-factorial RORE reporter, mRNA; actives raise or lower the signal
# Outline: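 Multiplexed reporter assay measuring mRNA induction from a cis promoter element in transiently transfected HepG2 cells after 24 h treatment. Detection via RT-PCR and capillary electrophoresis fluorescence; DMSO serves as baseline.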
# [5] = ATG_Sox_CIS: Attagene CIS-FACTORIAL HepG2 Assay for human SRY-box transcription factor (SOX) (AID 2282960); details: HepG2 Attagene cis-factorial SOX reporter, mRNA; actives raise or lower the signal
# Outline: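 Cells were transfected with reporter constructs under cis-regulatory promoters, then exposed to chemicals for 24 h. Reporter transcripts were quantified by fluorescence after RT-PCR and capillary electrophoresis; activity was fitted in both directions against DMSO.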
# [6] = biological target: Transcription factor Sp1 (Homo sapiens) (UniProt P08047); test: ATG_Sp1_CIS: Attagene CIS-FACTORIAL HepG2 Assay for human Specificity Protein 1 (Sp1) (AID 2282961); details: HepG2 Sp1 cis-reporter transcription, actives raise or lower the signal
# Chain of Transcription factor Sp1 (Homo sapiens) (P08047 whole entry, looked up): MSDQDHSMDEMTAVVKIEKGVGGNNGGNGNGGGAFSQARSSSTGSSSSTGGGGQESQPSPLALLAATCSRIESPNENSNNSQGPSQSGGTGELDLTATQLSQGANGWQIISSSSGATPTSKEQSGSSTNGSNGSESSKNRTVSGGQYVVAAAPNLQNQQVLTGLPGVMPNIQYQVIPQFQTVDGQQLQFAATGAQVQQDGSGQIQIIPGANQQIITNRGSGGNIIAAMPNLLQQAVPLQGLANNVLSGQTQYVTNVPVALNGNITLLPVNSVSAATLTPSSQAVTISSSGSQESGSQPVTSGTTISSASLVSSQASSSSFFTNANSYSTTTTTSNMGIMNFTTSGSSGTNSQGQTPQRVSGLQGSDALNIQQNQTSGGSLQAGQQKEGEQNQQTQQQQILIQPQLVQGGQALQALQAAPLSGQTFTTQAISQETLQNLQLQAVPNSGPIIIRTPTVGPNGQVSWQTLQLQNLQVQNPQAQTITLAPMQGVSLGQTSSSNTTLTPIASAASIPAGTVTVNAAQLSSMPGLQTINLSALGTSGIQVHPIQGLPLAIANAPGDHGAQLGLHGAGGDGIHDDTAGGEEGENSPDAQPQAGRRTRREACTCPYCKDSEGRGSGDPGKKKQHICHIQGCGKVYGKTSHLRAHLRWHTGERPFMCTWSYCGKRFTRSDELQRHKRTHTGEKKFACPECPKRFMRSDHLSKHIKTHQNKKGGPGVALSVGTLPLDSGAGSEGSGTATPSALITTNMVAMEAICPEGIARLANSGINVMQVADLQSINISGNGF
# Outline: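 Measures mRNA induction of an Sp1-linked reporter in HepG2 cells 24 h post-dosing. Multiplexed reporters read by RT-PCR and capillary electrophoresis; DMSO serves as negative control and baseline.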
# [7] = ATG_SREBP_CIS: Attagene CIS-FACTORIAL HepG2 Assay for human Sterol Regulatory Element Binding (SREBP) (AID 2282962); details: HepG2 Attagene cis-factorial SREBP reporter, mRNA; actives raise or lower the signal
# Outline: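 Endogenous SREBP activity read as cis-element-driven reporter transcript in transiently transfected HepG2, 24 h post-dosing; quantified via RT-PCR plus capillary electrophoresis of fluorescent fragments. Gain or loss of signal fitted relative to DMSO baseline.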
# [8] = biological target: Signal transducer and activator of transcription 3 (Homo sapiens) (UniProt P40763); test: ATG_STAT3_CIS: Attagene CIS-FACTORIAL HepG2 Assay for human Signal Transducer and Activator of Transcription 3 (STAT3) (AID 2282963); details: HepG2, Attagene cis-factorial STAT3 reporter transcription; actives raise or lower the signal
# Chain of Signal transducer and activator of transcription 3 (Homo sapiens) (P40763 whole entry, looked up): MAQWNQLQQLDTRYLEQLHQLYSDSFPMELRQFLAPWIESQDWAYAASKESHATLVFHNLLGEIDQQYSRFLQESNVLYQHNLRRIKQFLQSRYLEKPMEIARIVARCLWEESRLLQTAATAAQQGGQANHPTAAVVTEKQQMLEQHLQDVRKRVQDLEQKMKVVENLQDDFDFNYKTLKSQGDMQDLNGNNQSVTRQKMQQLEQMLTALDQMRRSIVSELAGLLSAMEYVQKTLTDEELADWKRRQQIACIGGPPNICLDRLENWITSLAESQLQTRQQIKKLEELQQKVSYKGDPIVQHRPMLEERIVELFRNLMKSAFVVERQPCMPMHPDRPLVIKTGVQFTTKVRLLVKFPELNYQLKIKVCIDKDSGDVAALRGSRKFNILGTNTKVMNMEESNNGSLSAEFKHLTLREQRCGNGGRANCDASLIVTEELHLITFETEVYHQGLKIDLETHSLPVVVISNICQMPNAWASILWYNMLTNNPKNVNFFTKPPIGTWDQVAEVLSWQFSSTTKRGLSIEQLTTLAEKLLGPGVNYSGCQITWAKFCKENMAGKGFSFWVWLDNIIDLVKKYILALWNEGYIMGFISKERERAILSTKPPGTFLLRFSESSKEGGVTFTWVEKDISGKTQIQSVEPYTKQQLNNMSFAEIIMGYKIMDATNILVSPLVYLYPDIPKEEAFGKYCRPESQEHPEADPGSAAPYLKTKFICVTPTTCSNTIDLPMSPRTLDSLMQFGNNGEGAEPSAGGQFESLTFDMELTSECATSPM
# Outline: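 Uses human liver HepG2 transiently carrying cis-regulated reporter transcription units. Following 24 h dosing, reporter mRNA induction was detected by RT-PCR and capillary electrophoresis, analysed bidirectionally versus DMSO.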
# [9] = ATG_TA_CIS: Attagene CIS-FACTORIAL HepG2 Assay for human TA Basal Promoter (AID 2282964); details: HepG2 Attagene CIS-factorial TA basal promoter reporter; actives raise or lower the signal
# Outline: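 HepG2 cells transiently transfected with multiplexed cis-promoter reporter units, dosed 24 h. Reporter mRNA measured by RT-PCR, 6-FAM labelling, HpaI digestion and capillary electrophoresis; bidirectional fit versus DMSO baseline, serving as background control.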
# [10] = ATG_TCF_b_cat_CIS: Attagene CIS-FACTORIAL HepG2 Assay for human T-Cell-Factor with beta-catenin (TCF/b-cat) (AID 2282965); details: HepG2 TCF/beta-catenin cis-reporter transcription, actives raise or lower the signal
# Outline: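 Using capillary electrophoresis as the read-out, labelled reporter cDNA fragments from transiently transfected HepG2 were sized and quantified. Exposure lasted 24 hours; activity in either direction was referenced to DMSO.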
# [11] = ATG_TAL_CIS: Attagene CIS-FACTORIAL HepG2 Assay for human TAL Basal Promoter (AID 2282966); details: HepG2 Attagene cis-factorial TAL promoter reporter; actives raise or lower the signal;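 note: background control endpoint measuring basal TAL promoter reporter mRNA not a specific factor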
# Outline: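 Basal-promoter background-control endpoint from a multiplexed HepG2 reporter panel. Cells were exposed 24 h, then reporter mRNA was read by RT-PCR/CE fluorescence and fitted in both directions relative to DMSO.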
# [12] = ATG_TGFb_CIS: Attagene CIS-FACTORIAL HepG2 Assay for human Transforming Growth Factor (TGF) (AID 2282967); details: HepG2 Attagene CIS TGFb reporter, mRNA transcription; actives raise or lower the signal
# Outline: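 HepG2 cells transiently transfected with cis-promoter-driven multiplexed reporter units; 24 h compound exposure. Reporter mRNA measured by RT-PCR, 6-FAM labeling, HpaI digestion and capillary electrophoresis; bidirectional fit versus DMSO baseline.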
# [13] = ATG_VDRE_CIS: Attagene CIS-FACTORIAL HepG2 Assay for human Vitamin D Receptor Element (VDRE) (AID 2282968); details: HepG2 VDRE cis-reporter transcription, actives raise or lower the signal
# Outline: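 Transfected HepG2 reporter cells, chemical treatment 24 h. RNA isolated, cDNA amplified with reporter-specific primers, products analysed by capillary electrophoresis. Endpoint fitted in both directions versus DMSO.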
# [14] = biological target: X-box-binding protein 1 (Homo sapiens) (UniProt P17861); test: ATG_Xbp1_CIS: Attagene CIS-FACTORIAL HepG2 Assay for human X-box Binding Protein 1 (XBP1) (AID 2282972); details: HepG2 XBP1 cis-element reporter, Attagene multiplex; actives raise or lower the signal
# Chain of X-box-binding protein 1 (Homo sapiens) (P17861 whole entry, looked up): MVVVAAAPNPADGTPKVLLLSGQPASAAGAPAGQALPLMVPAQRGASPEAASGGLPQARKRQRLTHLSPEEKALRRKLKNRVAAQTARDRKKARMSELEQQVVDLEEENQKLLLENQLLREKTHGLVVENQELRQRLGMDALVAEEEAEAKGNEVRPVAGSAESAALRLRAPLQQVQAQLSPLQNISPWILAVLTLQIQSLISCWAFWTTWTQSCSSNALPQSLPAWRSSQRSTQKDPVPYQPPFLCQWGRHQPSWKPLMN
# Outline: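 Reporter transcripts were quantified by RT-PCR with fluorescent primer extension and capillary electrophoresis after 24 h chemical exposure. Cells: transiently transfected HepG2 carrying cis-regulated reporter constructs; data fitted bidirectionally relative to DMSO.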
# [15] = ATG_GAL4_TRANS: Attagene TRANS-FACTORIAL HepG2 Assay for GAL4 (Internal Marker) (AID 2282976; active = hit-call score of the fitted dose curve at least 0.9, where 1 is the maximum); details: HepG2 Attagene TRANS GAL4 internal marker reporter
# Outline: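 Background-control readout: GAL4-UAS reporter transcript in transiently transfected HepG2 cells after 24 h compound exposure. Measured by RT-PCR, 6-FAM primer extension, HpaI digest and capillary electrophoresis; gain-of-signal fit versus DMSO.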
# [16] = biological target: Estrogen receptor (Homo sapiens) (UniProt P03372); test: ATG_ERa_TRANS: Attagene TRANS-FACTORIAL HepG2 Assay for human Estrogen Receptor alpha (ERa) (AID 2282970; active = hit-call score of the fitted dose curve at least 0.9, where 1 is the maximum); details: HepG2 Attagene TRANS ERa GAL4 reporter, mRNA
# Chain of Estrogen receptor (Homo sapiens) (P03372 whole entry, looked up, the tested form may be a part): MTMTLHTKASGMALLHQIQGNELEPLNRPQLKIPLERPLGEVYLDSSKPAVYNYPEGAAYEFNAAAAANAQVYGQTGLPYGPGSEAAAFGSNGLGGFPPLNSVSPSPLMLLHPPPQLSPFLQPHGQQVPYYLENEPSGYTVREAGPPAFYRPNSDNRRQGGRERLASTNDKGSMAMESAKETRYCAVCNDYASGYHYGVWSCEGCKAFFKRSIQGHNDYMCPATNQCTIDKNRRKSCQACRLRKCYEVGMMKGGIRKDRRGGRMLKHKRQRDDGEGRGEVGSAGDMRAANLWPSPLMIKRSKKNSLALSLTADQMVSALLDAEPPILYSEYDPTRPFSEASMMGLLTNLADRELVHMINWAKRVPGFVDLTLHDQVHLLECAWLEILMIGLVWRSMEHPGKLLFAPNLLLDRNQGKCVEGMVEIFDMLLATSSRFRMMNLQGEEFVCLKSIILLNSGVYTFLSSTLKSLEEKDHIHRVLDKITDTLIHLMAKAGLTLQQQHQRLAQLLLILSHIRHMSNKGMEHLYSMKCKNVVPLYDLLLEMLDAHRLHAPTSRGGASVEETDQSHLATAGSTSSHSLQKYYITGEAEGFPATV
# Outline: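 Gal4-fusion ERa transactivation, measured as reporter transcript level in transiently transfected HepG2 cells. Exposure 24 h; RT-PCR plus capillary electrophoresis with fluorescence detection.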
# [17] = ATG_M_19_TRANS: Attagene TRANS-FACTORIAL HepG2 Assay for M19 Transcription Factor (Internal Marker) (AID 2282974; active = hit-call score of the fitted dose curve at least 0.9, where 1 is the maximum); details: HepG2 Attagene TRANS-FACTORIAL M19 internal marker reporter
# Outline: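 After transfection of HepG2 with GAL4-UAS-driven reporter constructs, cells are dosed for 24 h. Total RNA is reverse-transcribed, reporter sequences PCR-amplified and labelled, then HpaI-digested and sized by capillary electrophoresis.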
# [18] = biological target: Steroid hormone receptor ERR1 (Homo sapiens) (UniProt P11474); test: ATG_ERRa_TRANS: Attagene TRANS-FACTORIAL HepG2 Assay for human Estrogen-Related Receptor alpha (ERRa) (AID 2282971; active = hit-call score of the fitted dose curve at least 0.9, where 1 is the maximum); details: HepG2 Attagene TRANS reporter, ERRa transactivation
# Chain of Steroid hormone receptor ERR1 (Homo sapiens) (P11474 whole entry, looked up, the tested form may be a part): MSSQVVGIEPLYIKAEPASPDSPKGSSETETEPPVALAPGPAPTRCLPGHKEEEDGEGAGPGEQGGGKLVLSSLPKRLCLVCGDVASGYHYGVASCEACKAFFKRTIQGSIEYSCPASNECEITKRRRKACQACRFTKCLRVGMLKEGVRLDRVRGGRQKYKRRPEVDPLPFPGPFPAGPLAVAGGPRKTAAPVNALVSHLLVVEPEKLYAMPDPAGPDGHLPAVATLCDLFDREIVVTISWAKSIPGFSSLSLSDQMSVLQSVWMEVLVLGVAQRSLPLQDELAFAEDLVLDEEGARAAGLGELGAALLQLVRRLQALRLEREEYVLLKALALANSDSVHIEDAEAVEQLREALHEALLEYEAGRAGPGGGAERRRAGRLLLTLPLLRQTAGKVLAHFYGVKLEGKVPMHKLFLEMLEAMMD
# Outline: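 HepG2 cells transiently transfected with GAL4-UAS reporter units and chimeric NR-Gal4 constructs; after 24 hour compound incubation, reporter mRNA quantified by RT-PCR, fluorescent labelling and capillary electrophoresis, gain of signal versus DMSO.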
SMILES,outcome [1],outcome [2],outcome [3],outcome [4],outcome [5],outcome [6],outcome [7],outcome [8],outcome [9],outcome [10],outcome [11],outcome [12],outcome [13],outcome [14],outcome [15],outcome [16],outcome [17],AC50 [16],outcome [18],AC50 [2]
CCCCCCC(C)O (stereo unspecified),inactive,inactive,inactive,inactive,inactive,inactive,inactive,inactive,inactive,inactive,inactive,inactive,inactive,inactive,inactive,–,–,–,–,–
CC(=O)CCc1ccc(O)cc1,inactive,inactive,inactive,inactive,inactive,inactive,inactive,inactive,inactive,inactive,–,inactive,inactive,inactive,inactive,inactive,inactive,–,–,–
CC(C)(O)C(=O)c1ccc(OCCO)cc1,inactive,inactive,inactive,inactive,inactive,inactive,inactive,inactive,inactive,inactive,inactive,inactive,–,inactive,inactive,–,–,–,–,–
O=S(=O)(O)CCCN1CCOCC1,inactive,inactive,inactive,–,inactive,inactive,inactive,inactive,inactive,inactive,inactive,inactive,–,inactive,inactive,–,–,–,–,–
C1=COCCC1,inactive,–,–,inactive,inactive,inactive,inactive,inactive,inactive,inactive,–,inactive,inactive,–,–,inactive,–,–,–,–
CCC(C)(C)C1CCC(=O)CC1,inactive,–,inactive,inactive,inactive,inactive,inactive,inactive,inactive,inactive,inactive,inactive,inactive,inactive,inactive,–,inactive,28.2 µM (active),inactive,–
CC(C)Cc1ccccc1,inactive,–,–,inactive,inactive,inactive,inactive,inactive,inactive,inactive,inactive,inactive,–,–,–,–,–,–,–,–
CC(CO)(CO)[N+](=O)[O-],inactive,–,inactive,inactive,inactive,inactive,inactive,inactive,inactive,inactive,inactive,inactive,inactive,inactive,inactive,inactive,–,–,–,–
CC(=O)CC(=O)N(C)C,inactive,inactive,–,–,inactive,inactive,inactive,inactive,inactive,–,inactive,inactive,inactive,inactive,inactive,–,–,–,–,–
CC(C)=CCCC(C)=CC(=O)O,inactive,–,–,inactive,inactive,inactive,inactive,inactive,inactive,inactive,inactive,inactive,–,inactive,inactive,–,–,–,–,29.8 µM (active)
